Results published in PubChem BioAssay (NCI).
Compounds without any hit were thinned out: in the full panel of roughly 83,000, 20% have a hit.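 How to read the values: 0–100, growth inhibition (40 = 60% inhibited); 0, no net growth; -100 to 0, cell death (-40 = 40% of starting cells died; -100 = all dead).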 Active and inactive are the calls of the source. How the source made its calls: active means growth percent below 10; inactive means the rest.

Test system: MDA-MB-468 breast
Experiment: NCI-60 one-dose screen, 48 h (100 = growth as untreated, 0 = no growth, -100 = all killed)
Details: 10 µM unless noted

Row | Compound | growth
1 | Cc1ccc(-c2nn(-c3ccccc3)cc2/C=C/C(=O)c2ccc(NC(=O)CCCCCCC(=O)NO)cc2)cc1 | 70.9% (inactive)
2 | N#Cc1c(-c2ccccc2)[nH]c2ncc(-c3ccccc3)n2c1=O | 91.8% (inactive)
3 | CN(C)CN1CCN(c2ccc3nc(-c4ccc5nc(-c6ccc(C(F)(F)F)cc6)[nH]c5c4)[nH]c3c2)CC1 | 13.7% (inactive)
4 | CCCCCCCOc1cccc(/C=C2/C(=O)N=C3SCCCN32)c1 | 56.8% (inactive)
5 | COc1cc(Cn2ncc3ccc(NC(=O)c4cc5ccccc5oc4=N)cc32)cc(OC)c1OC | 36.8% (inactive)
6 | C=CCOc1ccc2c(c1)CC[C@@H]1[C@@H]2CC[C@@]2(C)[C@H]1CC[C@]2(C)O | 81.2% (inactive)
7 | O=[N+]([O-])c1cccc(-c2nc(-c3ccc(Cl)cc3Cl)cn2-c2ccccc2)c1 | 22.2% (inactive)
8 | O=C(O)c1ccccc1C(=O)c1ccc(I)cc1 | 108% (inactive)
9 | N#Cc1ccc(NC(=O)Nc2ccc(Cc3ccc(NC(=O)Nc4ccc(C#N)cc4)cc3)cc2)cc1 | -7.75% (active)
10 | O=C(CN1CCN(c2cc3c(cc2F)c(=O)c(C(=O)N/N=C/c2ccccc2)cn3C2CC2)CC1)N/N=C\c1ccccc1 | 85.4% (inactive)
11 | Cc1ccc2[nH]c(=S)n(-c3ccc(S(=O)(=O)Nc4ccc(Cl)nn4)cc3)c(=O)c2c1 | 107% (inactive)
12 | O=C1/C(=C\c2cccn2C(=O)c2ccccc2)c2ccccc2N1c1c(Cl)cccc1Cl | 46.8% (inactive)
13 | CCN1CCN(CCCN(C[C@H]2Cc3ccccc3CN2)[C@H]2CCCc3cccnc32)CC1 | 87.1% (inactive)
14 | O=S(=O)(NCCCNc1cc(-c2c(-c3cccc(O)c3)nc3sccn23)ccn1)c1cccc(Cl)c1 | 37.2% (inactive)
15 | CC(=O)O[C@H]1CC[C@]2(C)[C@H]3CC=C4[C@@H]5CC(C)(C)CC[C@]5(C(=O)OCC(COC(=O)C(Cl)Cl)(COC(=O)C(Cl)Cl)NC(=O)C(Cl)Cl)CC[C@@]4(C)[C@]3(C)CC[C@H]2C1(C)C | 58.7% (inactive)
16 | Cc1cccc(CN(Nc2ccccc2)c2ccccc2)n1 | 94.9% (inactive)
17 | CCN1C(=O)N(CC)C2C1NC(=S)N2/N=C/c1ccc(OC)cc1 (stereo not given) | 26.8% (inactive)
18 | CNCCCNc1ccnc2cc(Cl)ccc12 | -85% (active)
19 | COc1ccc(-c2cc(-c3ccc(Cl)cc3)nc(SCCCCCCC(=O)NO)n2)cc1OC | 55.2% (inactive)
20 | O=C(COc1cccc(/C=C2\Cc3ccc(Cl)cc3C2=O)c1)Nc1nccs1 | 21.9% (inactive)

Row | Compound | growth
21 | C[C@H](NC(=O)[C@@H]1CSSC[C@@H](NC(=O)Cc2nc3ccccc3cc2O)C(=O)NCC(=O)N1C)c1ccccc1 | 17.5% (inactive)
22 | CC(C)c1nc(N(C)S(C)(=O)=O)nc(-c2ccc(F)cc2)c1/C=C/[C@@H](O)C[C@@H](O)CC(=O)O | 99.4% (inactive)
23 | Nc1nc2c(c3cnccc13)C(c1cccc(Cl)c1)Cc1cnccc1-2 (stereo not given) | -15.9% (active)
24 | COc1ccc(C2CC(=O)Oc3c(OC)c4c(c(OC)c32)OCO4)cc1 (stereo not given) | 96.9% (inactive)
25 | COC1C(O)CC(OC2CC(OC3CC(O[C@@H]4C(=O)c5c(cc6cc(OC7CC(OC8CC(O)C(O)C(C)O8)C(O)C(C)O7)c(C)c(O)c6c5O)CC4[C@H](OC)[C@@H](O)C(C)=O)OC(C)C3O)OC(C)C2O)OC1C (stereo not given in full) | -40.1% (active)
26 | N#C/C(=C\c1ccc(-c2ccc(Br)cc2)o1)c1nc(-c2cccs2)cs1 | 6.37% (active)
27 | COC(=O)c1c2c(c(C)[n+]([O-])c1C)C(=O)C(NCc1ccc(O)cc1)=CC2=O | -44.2% (active)
28 | Cc1cnc(SCc2ccc(Cl)cc2)[nH]c1=S | 110% (inactive)
29 | CC(C)(C)[C@H](OCc1cn([C@H]2C[C@@H](O)[C@@H](CO)O2)c(=O)[nH]c1=O)c1ccc(C#Cc2ccccc2)cc1[N+](=O)[O-] | 68.2% (inactive)
30 | O=c1nc(Nc2ccc([N+](=O)[O-])cc2O)sc2ccccc12 | 34.3% (inactive)
31 | CC(CO)(CO)C(=O)O | 99.9% (inactive)
32 | CCOc1ccc2c(c1)c(C)cc(C)[n+]2CC | 9.85% (active)
33 | CN1CCC[C@]2(C)[C@H]3CC[C@@H]4[C@@H]5[C@H]6OC[C@@]5(CCC6(C)C)CC[C@@]4(C)[C@]3(C)CC[C@H]2C1(C)C | 82% (inactive)
34 | O=S(=O)(Nc1cccc2ccccc12)c1ccc(-c2cnc(C3CC3)o2)cc1 | 0.881% (active)
35 | CC(C)CCC[C@@H](C)[C@H]1CCC2C3=CCC4C(=O)C=CC(=O)C4C3CC[C@@]21C (stereo not given in full) | 2.69% (active)
36 | C[C@@H]1C(=O)N(C[C@H](Cc2ccccc2)NC(=O)OCc2ccccc2)[C@]1(Cc1ccccc1)C(=O)OCc1ccccc1 | 24.6% (inactive)
37 | NS(=O)(=O)c1ccc(CCn2c(SCC(=O)N/N=C/c3cc4ccccc4[nH]3)nc3ccccc3c2=O)cc1 | 60.2% (inactive)
38 | C/C(=C(\c1ccc(O)cc1)c1ccc(OCCN2CCCCCC2)cc1)c1ccc(Cl)cc1 | -88% (active)
39 | CN(C)CCCOc1c2ccc(Cl)cc2nc2c1oc1ccccc12 | -39.8% (active)
40 | CC1(C)CC(=O)C2=C(C1)N(c1ccc(OC(F)(F)F)cc1)C(N)=C(C#N)C2c1ccc(Br)cc1F (stereo not given) | 55.7% (inactive)
